Consider 101 molecules from PubChem BioAssay AID1347420 (Sanford-Burnham Center for Chemical Genomics, 2020).

The whole screen tested about 1,300 compounds, of which about 980 (75%) were called active. Another 4% or so got no clear call; they are omitted. The list shows a part of the results. Unmarked numbers belong to inactive results.

In this test the target is Sulfhydryl oxidase 1 (Homo sapiens) (UniProt O00391). Briefly: QSOX1 enzyme inhibitors, primary screen, biochemical, HyperBlu H2O2 luminescence, HTS (AID 1347420). Note: values above 100% were filed as inconclusive. To be noted: recombinant QSOX1, HyperBlu H2O2 luminescence; at 12.5 µM; active compounds read high; active = any value above zero.
Chain of Sulfhydryl oxidase 1 (Homo sapiens) (O00391 whole entry, looked up): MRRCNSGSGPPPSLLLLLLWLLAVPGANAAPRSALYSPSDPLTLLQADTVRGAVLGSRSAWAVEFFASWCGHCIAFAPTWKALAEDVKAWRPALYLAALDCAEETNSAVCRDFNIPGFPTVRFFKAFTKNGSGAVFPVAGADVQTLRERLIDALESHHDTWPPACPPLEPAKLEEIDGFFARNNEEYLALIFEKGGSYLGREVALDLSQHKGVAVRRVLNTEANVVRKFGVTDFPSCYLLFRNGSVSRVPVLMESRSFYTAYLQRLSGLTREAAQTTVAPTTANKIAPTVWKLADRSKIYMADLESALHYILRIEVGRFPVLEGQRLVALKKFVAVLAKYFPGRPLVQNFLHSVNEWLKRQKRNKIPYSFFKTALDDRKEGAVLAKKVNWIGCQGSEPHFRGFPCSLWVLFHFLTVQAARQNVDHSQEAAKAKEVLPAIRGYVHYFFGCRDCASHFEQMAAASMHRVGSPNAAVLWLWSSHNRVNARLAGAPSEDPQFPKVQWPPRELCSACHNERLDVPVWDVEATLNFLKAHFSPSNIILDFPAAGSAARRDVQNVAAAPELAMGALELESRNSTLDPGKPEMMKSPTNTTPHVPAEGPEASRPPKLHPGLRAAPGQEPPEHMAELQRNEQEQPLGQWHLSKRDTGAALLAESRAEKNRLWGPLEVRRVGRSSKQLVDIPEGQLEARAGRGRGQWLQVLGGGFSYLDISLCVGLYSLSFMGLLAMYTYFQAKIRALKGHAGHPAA
What is called inhibition is the relative decrease from the control value, in per cent. Regarding `CO/N=C(\C(=O)N[C@@H]1C(=O)N2C(C(=O)O)=C(CSc3nc(=O)c(O)nn3C)CSC12)c1csc(N)n1` (stereo partly specified), the inhibition was 24.6% (active).

Turning to `Nc1ccc(N2C(=O)c3ccccc3C2=O)c(Cl)c1`, the inhibition was 7.7% (active).

Consider `Cc1ccc(/C(=C\CN2CCCC2)c2ccccn2)cc1`, for which the inhibition is -62.9%.

With `c1ccc([C@H]2CN3CCSC3=N2)cc1`, the inhibition was 10.2% (active).

Take `CCN(CC)CCn1c(=O)c(Cc2ccc(OC)cc2)nc2ccccc21`: the inhibition was 11.3% (active).

As to `CN=C(N)NCCC[C@H](N)C(=O)O`, the inhibition is 1.3% (active).

Regarding `CC(N)=NCCCC[C@@H](N)C(=O)O`, the inhibition was 5% (active).

Turning to `Nc1nc(N)c2nc(CNc3ccc(C(=O)NC(CCC(=O)O)C(=O)O)cc3)cnc2n1` (stereo unspecified), the inhibition is 34.3% (active).

For the molecule `CCCCCCCCCC[Si](C)(C)CCC(=O)NC(Cc1ccc(C)cc1)c1ccccc1` (stereo unspecified), the inhibition was 19.6% (active).

In the case of `CNCCNS(=O)(=O)c1cccc2cnccc12`, the inhibition is 3.8% (active).

Consider `CC(=O)OCC1=C(C(=O)O)N2C(=O)[C@@H](NC(=O)Cc3cccs3)[C@H]2SC1`, for which the inhibition is 11.8% (active).

With `O=c1onc2cnc3ccccc3n12`, the inhibition is 6.8% (active).

Turning to `CC(=O)[C@H]1CC[C+]2C3CC=C4C[C@@H](OS(=O)(=O)[O-])CC[C@]4(C)C3CC[C@@]21C` (stereo partly specified), the inhibition was -11.2%.

For the molecule `Cc1ccc(C(=O)Nc2ccc(S(=O)(=O)[O-])c3c2C(S(=O)(=O)[O-])=[C+]C(S(=O)(=O)O)=[C+]3)cc1NC(=O)c1cccc(NC(=O)Nc2cccc(C(=O)Nc3cc(C(=O)Nc4ccc(S(=O)(=O)[O-])c5c4C(S(=O)(=O)[O-])=[C+]C(S(=O)(=O)O)=[C+]5)ccc3C)c2)c1`, the inhibition was 17.8% (active).

As to `O=C(O)CP(=O)(O)O`, the inhibition is 10% (active).

`CN1CCc2cc(Cl)c(O)cc2[C@@H](c2ccccc2)C1`: the inhibition is 35.8% (active).

With `O=C1Nc2ccc(I)cc2/C1=C/c1cc(Br)c(O)c(Br)c1`, the inhibition was 97.8% (active).

In the case of `C=CCN1CCc2cc(O)c(O)cc2C(c2ccccc2)C1` (stereo unspecified), the inhibition is 76.8% (active).

Consider `CCC1(C)CC(=O)NC1=O` (stereo unspecified), for which the inhibition was 13.4% (active).

For the molecule `N=C(N)c1ccc(OCCCCCOc2ccc(C(=N)N)cc2)cc1`, the inhibition was 14.9% (active).

Consider `CC12C(=O)OC(=O)C1(C)C1CCC2O1` (stereo unspecified), for which the inhibition is 1.8% (active).

On to `Nc1nc(O)c2nc(Br)n(C3OC4COP(=O)(O)O[C@@H]4C3O)c2n1` (stereo partly specified), for which the inhibition is 9.3% (active).

For the molecule `CN1CCc2cc(NC(=O)Nc3cccnc3)ccc21`, the inhibition was 16.5% (active).

As for `CCc1cccc(N(C)C(N)=Nc2cccc3ccccc23)c1`, the inhibition was -10.9%.

With `N[C@H](C(=O)O)[C@H](Cc1ccccc1)C(=O)O`, the inhibition is 4.3% (active).

As for `CC(C(=O)O)c1ccc(CC2CCCC2=O)cc1` (stereo unspecified), the inhibition was 13.5% (active).

In the case of `CCN(CC)CC#CCOC(=O)C(O)(c1ccccc1)C1CCCCC1` (stereo unspecified), the inhibition was 8.3% (active).

In the case of `CC(=O)OCC(=O)[C@@]1(O)CC[C@H]2[C@@H]3CCC4=CC(=O)CC[C@]4(C)[C@H]3C(=O)C[C@@]21C`, the inhibition is 6.5% (active).

For `Cc1cc2c(C(C)C)c(O)c(O)c(C=O)c2c(O)c1-c1c(C)cc2c(C(C)C)c(O)c(O)c(C=O)c2c1O`, the inhibition was 74.3% (active).

For the molecule `N=C(N)N1CCc2ccccc2C1`, the inhibition was 18.5% (active).

Take `CCCCN1CCC(n2c(=O)[nH]c3ccccc32)CC1`: the inhibition is 16.3% (active).

As for `Nc1c2c(nc3ccccc13)CCCC2`, the inhibition was 20.5% (active).

For the molecule `O=C(OCCN1CCOCC1)C1(c2ccccc2)CCCCC1`, the inhibition was 14.9% (active).

Take `O=C(O)c1cc(=O)cc(C(=O)O)[nH]1`: the inhibition was 10.2% (active).

In the case of `COC(=O)[C@H]1[C@H]2C[C@@H]3c4[nH]c5cc(OC)ccc5c4CCN3C[C@H]2C[C@@H](OC(=O)c2cc(OC)c(OC)c(OC)c2)[C@@H]1OC`, the inhibition was 33% (active).

In the case of `Cc1ccc(S(=O)(=O)NC(=O)NN2CCCCCC2)cc1`, the inhibition was 49.9% (active).

Turning to `NC(=O)c1cn(Cc2c(F)cccc2F)nn1`, the inhibition was -7.2%.

Take `CCC(C)N(C)C(=O)c1cc2ccccc2c(-c2ccccc2Cl)n1` (stereo unspecified): the inhibition was 14% (active).

`CC1CCN=C(N)S1` (stereo unspecified): the inhibition is 29.6% (active).

In the case of `Nc1nnc(-c2cccc(Cl)c2Cl)c(N)n1`, the inhibition is 4.9% (active).

Consider `CCCCCCCCCCCCCCCCCCOC[C@H](COP(=O)([O-])OCC[N+](C)(C)C)OC`, for which the inhibition was -5.6%.

For `CN(C)CCCO[C@@H]1[C@H]2OC(C)(C)O[C@H]2O[C@@H]1C(O)CO` (stereo partly specified), the inhibition was 14.7% (active).

Take `CN1CCCC1CCOC(C)(c1ccccc1)c1ccc(Cl)cc1` (stereo unspecified): the inhibition was 7.6% (active).

`COC(=O)C1=C(C)NC(C)=C(C(=O)OCCN(C)Cc2ccccc2)C1c1cccc([N+](=O)[O-])c1` (stereo unspecified): the inhibition was 6.8% (active).

Take `Cc1ccccc1N1C(=O)c2cc(S(N)(=O)=O)c(Cl)cc2NC1C` (stereo unspecified): the inhibition is 9.2% (active).

As for `Cc1nc2ccccn2c(=O)c1CCN1CCC(C(=O)c2ccc(F)cc2)CC1`, the inhibition was 5.5% (active).

On to `Cc1cc(O)c2c(c1)C(=O)c1cc(O)cc(O)c1C2=O`, for which the inhibition is 17.7% (active).

For `Nc1nc2[nH]c(=O)cnc2c(=O)[nH]1`, the inhibition was -15.8%.

As to `O=C1NC(=O)/C(=C/c2ccc3c(c2)OC(F)(F)O3)S1`, the inhibition is 21.2% (active).

With `Cn1cc(C(=O)OCC2CCN(CCNS(C)(=O)=O)CC2)c2ccccc21`, the inhibition is -1%.

`Cc1cccc(-c2[nH]c(C(C)(C)C)nc2-c2ccc3nccnc3c2)n1`: the inhibition is -12.5%.

On to `NCCc1ccc(O)c(O)c1`, for which the inhibition was 61.7% (active).

`CCN1CCCC1CNC(=O)c1cc(S(N)(=O)=O)ccc1OC` (stereo unspecified): the inhibition is -11.2%.

Turning to `C[C@]12CCC(=O)C=C1CC[C@@H]1[C@@H]2CC[C@@]2(C)[C@H]1CC[C@]2(O)C(=O)CO`, the inhibition is -11%.

With `O=c1oc(Cl)c(Cl)c2ccccc12`, the inhibition is 15% (active).

For `CCCCC#Cc1nc(NC)c2ncn([C@@H]3O[C@H](CO)C(O)[C@@H]3O)c2n1` (stereo partly specified), the inhibition was 20.2% (active).

`O=C1Cc2c([nH]c3ccc(Br)cc23)-c2ccccc2N1`: the inhibition was 1.7% (active).

On to `O=c1c(-c2ccc(O)cc2)coc2cc(O)ccc12`, for which the inhibition was 32.4% (active).

`C[C@@]1(C2CCCC2)Cc2cc(OCC(=O)O)c(Cl)c(Cl)c2C1=O`: the inhibition was 18.3% (active).

Turning to `CSC(=N)N`, the inhibition is 14.1% (active).

As to `CC(C)NNC(=O)c1ccncc1`, the inhibition was 0.1% (active).

In the case of `Clc1cccc(Cl)c1NC1=NCCN1`, the inhibition was 7.2% (active).

Take `O=C1c2ccccc2-c2n[nH]c3cccc1c23`: the inhibition was -5.6%.

Take `O=c1[nH]c(=O)n([C@H]2C[C@H](O)[C@@H](CO)O2)cc1Br`: the inhibition was 6.3% (active).

Regarding `COc1ccc2c(c1)CCC1C2CC[C@@]2(C)C1CC[C@@H]2NCCCCCCN1C(=O)CCC1=O` (stereo partly specified), the inhibition is 8.2% (active).

As for `O=C(O)/C(=C/c1c(C(=O)O)[nH]c2cc(Cl)cc(Cl)c12)c1ccccc1`, the inhibition was 12.3% (active).

With `Cn1c(=O)c2[nH]c(-c3ccc(S(=O)(=O)O)cc3)nc2n(C)c1=O`, the inhibition was 31.8% (active).

Regarding `NCCCCN=C(N)N`, the inhibition is 15.4% (active).

`C[C@@H](NCCc1ccc(O)cc1)[C@@H](O)c1ccc(O)cc1`: the inhibition was 14.4% (active).

For `Fc1ccc(CN(C2=NCCN2)c2c(Cl)cccc2Cl)cc1`, the inhibition was -1.5%.

Take `CN1CCN(C2=Nc3ccccc3Oc3ccc(Cl)cc32)CC1`: the inhibition is -12.8%.

On to `CCC1(O)CC2CN(CCc3c([nH]c4ccccc34)[C@@](C(=O)OC)(c3cc4c(cc3OC)N(C)C3[C@]45CCN4CC=C[C@@](CC)([C@@H](OC(C)=O)[C@]3(O)C(=O)OC)[C@H]45)C2)C1` (stereo partly specified), for which the inhibition is 18.8% (active).

On to `Oc1ccc(/C=C/c2ccc(/C=C/c3ccc(O)cc3)c(Br)c2)cc1`, for which the inhibition was -1.9%.

On to `NCC1OC(O[C@@H]2[C@H](O)C(OC3C(O)C(N)CC(N)C3OC3OC(CO)C(O)C(O)C3N)O[C@@H]2CO)C(N)C(O)C1O` (stereo partly specified), for which the inhibition was -0.2%.

With `C[C@]12CCC(=O)C=C1CC[C@@H]1[C@@H]2[C@@H](O)C[C@@]2(C)[C@H]1CC[C@]2(O)C(=O)CO`, the inhibition is 9% (active).

In the case of `CCCn1cnc2c1c(=O)n(CCCCC(C)=O)c(=O)n2C`, the inhibition was 5.2% (active).

As to `C[C@H]1O[C@@H](n2cc(F)c(=O)[nH]c2=O)[C@H](O)[C@@H]1O`, the inhibition is 20% (active).

Consider `CN(C)CCCc1cc(C(=O)Nc2ccc(-c3ccncc3)cc2)ccc1O`, for which the inhibition was 14.6% (active).

Turning to `Cc1cc2c(cc1Cl)N(C(=O)Nc1ccc(Oc3cccnc3C)nc1)CC2`, the inhibition was 2.9% (active).

With `N#C/C(=C\c1ccc(O)c(O)c1)C(=O)c1ccc(O)c(O)c1`, the inhibition was 81.2% (active).

For the molecule `CNCCC=C1c2ccccc2CCc2ccccc21`, the inhibition was 0.1% (active).

On to `CC(C)(CO)Cc1cc(C(C)(C)C)c(O)c(C(C)(C)C)c1`, for which the inhibition is -2.3%.

With `Cn1ccc2cc3c(cc21)CCN3C(=O)Nc1cccnc1`, the inhibition was -4.6%.

For the molecule `CC(C)NCC(O)COc1cccc2[nH]ccc12` (stereo unspecified), the inhibition is 8% (active).

As for `O=P(O)(O)C(Cl)(Cl)P(=O)(O)O`, the inhibition was -4.1%.

`O=C(O)CNC(=O)C(CS)Cc1ccccc1` (stereo unspecified): the inhibition is 3.5% (active).

`Cc1c(OCC(F)(F)F)ccnc1CS(=O)c1nc2ccccc2[nH]1` (stereo unspecified): the inhibition is 2.3% (active).

Consider `N[C@@H](Cc1cnc[nH]1)C(=O)O`, for which the inhibition is -5.8%.

For `C[C@@H]1C(=O)NC2=Nc3cccc(Cl)c3CN21`, the inhibition is 3.4% (active).

Take `N[C@@H](CS(=O)O)C(=O)O`: the inhibition is 16% (active).

As to `Cc1nn(-c2ccccc2)c(C)c1C=NN1CCN(Cc2ccccc2)CC1`, the inhibition is -0.7%.

As to `CCOC(=O)c1ncn2c1CN(C)C(=O)c1cc(F)ccc1-2`, the inhibition is 11.8% (active).

Take `c1ccc2c(c1)CCCC2C1=NCCN1` (stereo unspecified): the inhibition is 7.7% (active).

With `C[C@]12C=CC(=O)C=C1CC[C@@H]1C2=CC[C@]2(C)[C@@H](C(=O)CN3CCN(c4cc(N5CCCC5)nc(N5CCCC5)n4)CC3)CC[C@@H]12`, the inhibition was 21.5% (active).

On to `CN(C)CCC(c1ccccc1)c1ccccn1` (stereo unspecified), for which the inhibition is 4.2% (active).

In the case of `CNC(=O)c1cc2c(cn1)[nH]c1ccccc12`, the inhibition is 4.2% (active).

In the case of `COc1ccc(NC(=O)/C=C/c2ccc(Cl)cc2)cc1`, the inhibition is 18% (active).

As for `NCCS`, the inhibition was 28.5% (active).

With `CN(C)CCC=C1c2ccccc2CCc2ccccc21`, the inhibition is 23.9% (active).

As to `COc1cc2nc(N3CCN(C(=O)OCc4ccccc4)C(C(=O)NC(C)(C)C)C3)nc(N)c2cc1OC` (stereo unspecified), the inhibition is 0.6% (active).

With `C1CCC(N=C(NC23CC4CC(CC(C4)C2)C3)N2CCOCC2)CC1`, the inhibition is 8.2% (active).
